The text below walks through data of PubChem BioAssay (EPA / NIEHS).

The nature of assay [1]: ATG_NFI_CIS: Attagene CIS-FACTORIAL HepG2 Assay for human Nuclear Factor I (NFI) (AID 2282989). Conditions: HepG2 cis-regulatory reporter, NFI response element transcription; actives raise or lower the signal. The gist of the method:
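Read-out: reporter mRNA via RT-PCR plus capillary electrophoresis with fluorescence detection. Transiently transfected HepG2 (endogenous TF activity on cis promoters), 24 h compound exposure; gain or loss of signal fitted against DMSO.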

The target in assay [2] is Myc proto-oncogene protein (Homo sapiens) (UniProt P01106). Put plainly: ATG_Myc_CIS: Attagene CIS-FACTORIAL HepG2 Assay for human Myelocytomatosis (Myc) Proto-Oncogene Transcription Factor (AID 2282990). Conditions: HepG2, Attagene cis-reporter transcription factor activity; actives raise or lower the signal. The gist of the method:
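After 24 h chemical treatment of HepG2 cells carrying multiplexed cis-regulated reporter constructs, reporter transcripts quantified by RT-PCR and capillary electrophoresis of fluorescent fragments. Gain or loss fitted against DMSO baseline.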

Assay [3] is described as follows: ATG_NRF2_ARE_CIS: Attagene CIS-FACTORIAL HepG2 Assay for human Nuclear Factor Erythroid 2 Related Factor 2 (NFR2) response to Antioxidant Response Elements (ARE) (AID 2282992).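 For AC50: reporter mRNA level measured by RT-PCR and capillary electrophoresis fluorescence.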 To be noted: HepG2 Attagene ARE/NRF2 reporter, transcription factor activity; actives raise or lower the signal. The method in brief:
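Transient MRTU transfection of HepG2; 24 h compound exposure; TriZol RNA, RT with oligo(dT), PCR, 6-FAM primer extension, HpaI cut, CE. Bidirectional fit vs DMSO.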

Assay [4] is described as follows: ATG_Oct_MLP_CIS: Attagene CIS-FACTORIAL HepG2 Assay for human Octamer-Binding Transcription Factor (Oct) (AID 2282993). Conditions: HepG2 Attagene cis-factorial Oct reporter, mRNA; actives raise or lower the signal. The gist of the method: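 Read-out: reporter mRNA via RT-PCR plus capillary electrophoresis of 6-FAM-labelled fragments. Transiently transfected HepG2, 24 h exposure, endogenous TF activity on cis elements. Gain or loss of signal fitted relative to DMSO.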

Assay [5] deals with human Peroxisome Proliferator-activated Receptor alpha (PPARa), PPARA (gene 5465) (UniProt Q07869). Put plainly: ATG_PPARa_TRANS: Attagene TRANS-FACTORIAL HepG2 Assay for human Peroxisome Proliferator-activated Receptor alpha (PPARa) (AID 2283001; active = hit-call score of the fitted dose curve at least 0.9, where 1 is the maximum). The gist of the method:
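Read-out is fluorescence of reporter cDNA fragments resolved by capillary electrophoresis after RT-PCR. Human HepG2 liver cells carried transfected PPARa-Gal4 chimera and GAL4-UAS reporter units, treated 24 h; activity scored as increase over DMSO.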

For assay [6], the target named is human Peroxisome Proliferator-activated Receptor delta (PPARd), PPARD (gene 5467) (UniProt Q03181). Put plainly: ATG_PPARd_TRANS: Attagene TRANS-FACTORIAL HepG2 Assay for human Peroxisome Proliferator-activated Receptor delta (PPARd) (AID 2283002; active = hit-call score of the fitted dose curve at least 0.9, where 1 is the maximum). The method in brief:
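Read-out is induced reporter mRNA, quantified by RT-PCR with fluorescent labelling and capillary electrophoresis after 24 h dosing. Cells are HepG2 transiently carrying multiple GAL4-UAS reporter units driven by exogenous NR-GAL4 chimeras; DMSO serves as baseline.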

In assay [7] the target is Peroxisome proliferator-activated receptor gamma (Homo sapiens) (UniProt P37231). Nature of the assay: ATG_PPARg_TRANS: Attagene TRANS-FACTORIAL HepG2 Assay for human Peroxisome Proliferator-activated Receptor-gamma (PPARg) (AID 2283007; active = hit-call score of the fitted dose curve at least 0.9, where 1 is the maximum). The gist of the method:
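Chimeric NR-Gal4 transactivation is measured in transiently transfected HepG2 cells by reporter mRNA induction at 24 h. Detection uses RT-PCR with fluorescent labelling and capillary electrophoresis; DMSO defines baseline.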

In assay [8] the target is Nuclear receptor subfamily 1 group I member 2 (Homo sapiens) (UniProt O75469). Nature of the assay: ATG_PXR_TRANS: Attagene TRANS-FACTORIAL HepG2 Assay for human Pregnane X Receptor (PXR) (AID 2283008; active = hit-call score of the fitted dose curve at least 0.9, where 1 is the maximum). The gist of the method: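 Read-out is fluorescence of labelled reporter cDNA fragments separated by capillary electrophoresis after RT-PCR and HpaI digestion. Source: HepG2 cells carrying PXR-GAL4/UAS reporter constructs, treated 24 h; activity fitted upward relative to DMSO.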
Sequence of Nuclear receptor subfamily 1 group I member 2 (Homo sapiens) (O75469 whole entry, looked up, the tested form may be a part): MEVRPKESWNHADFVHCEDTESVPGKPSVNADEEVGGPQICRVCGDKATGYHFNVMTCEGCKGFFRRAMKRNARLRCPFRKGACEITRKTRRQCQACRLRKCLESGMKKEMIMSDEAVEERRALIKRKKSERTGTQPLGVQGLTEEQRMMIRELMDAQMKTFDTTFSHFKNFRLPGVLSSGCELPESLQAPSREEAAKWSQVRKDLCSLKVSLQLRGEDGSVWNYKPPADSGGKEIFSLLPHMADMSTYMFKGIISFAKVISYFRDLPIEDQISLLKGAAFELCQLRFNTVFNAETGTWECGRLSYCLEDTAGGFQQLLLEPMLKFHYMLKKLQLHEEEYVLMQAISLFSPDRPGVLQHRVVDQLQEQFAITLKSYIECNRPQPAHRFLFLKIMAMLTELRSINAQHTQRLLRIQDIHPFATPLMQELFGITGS

Assay [9] addresses human RAR-related Orphan Receptor gamma (RORg), RORC (gene 6097) (UniProt P51449). Put plainly: ATG_RORg_TRANS: Attagene TRANS-FACTORIAL HepG2 Assay for human RAR-related Orphan Receptor gamma (RORg) (AID 2283011; active = hit-call score of the fitted dose curve at least 0.9, where 1 is the maximum). The gist of the method: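 First, HepG2 liver cells were transfected with GAL4-UAS-driven reporter constructs and the RORg-Gal4 fusion. Next, they were treated with chemical for 24 h. Finally, reporter mRNA was quantified by RT-PCR and capillary electrophoresis, with upward activity fitted against DMSO.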

A short description of assay [10]: ATG_NF_kB_CIS: Attagene CIS-FACTORIAL HepG2 Assay for human Nuclear Factor Kappa B (NF-kB) (AID 2282991). To be noted: HepG2 Attagene cis-factorial NF-kB reporter mRNA; actives raise or lower the signal. The gist of the method: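 DMSO served as negative control and baseline for bidirectional curve fitting. Transiently transfected HepG2 cells were dosed for 24 h, then reporter transcripts were measured by RT-PCR with capillary electrophoresis detection.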

Assay [11] deals with Cellular tumor antigen p53 (Homo sapiens) (UniProt P04637). Put plainly: ATG_p53_CIS: Attagene CIS-FACTORIAL HepG2 Assay for human p53 Transcription Factor (AID 2282994). To be noted: HepG2 p53 cis-element reporter, Attagene mRNA; actives raise or lower the signal. The method in brief: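 HepG2, transient MRTU transfection (cis promoter elements, endogenous TFs); 24 h dosing; RNA isolation, RT-PCR, 6-FAM primer extension, HpaI digest, CE fluorescence; bidirectional fit vs DMSO.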
Sequence of Cellular tumor antigen p53 (Homo sapiens) (P04637 whole entry, looked up): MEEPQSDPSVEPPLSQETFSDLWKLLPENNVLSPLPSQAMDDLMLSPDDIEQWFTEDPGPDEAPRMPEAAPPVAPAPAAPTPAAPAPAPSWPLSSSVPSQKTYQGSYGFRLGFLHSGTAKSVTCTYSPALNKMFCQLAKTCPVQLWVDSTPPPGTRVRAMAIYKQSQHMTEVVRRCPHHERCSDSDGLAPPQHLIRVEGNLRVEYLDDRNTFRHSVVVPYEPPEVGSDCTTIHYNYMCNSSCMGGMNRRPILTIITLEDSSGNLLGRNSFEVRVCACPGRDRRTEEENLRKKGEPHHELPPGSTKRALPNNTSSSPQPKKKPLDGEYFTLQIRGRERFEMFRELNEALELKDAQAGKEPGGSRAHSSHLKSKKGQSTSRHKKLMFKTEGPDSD

The nature of assay [12]: BSK_3C_uPAR: BioMAP Diversity Plus: 3C Assay for Urokinase-type plasminogen activator receptor (uPAR) Biomarker Activity (AID 2282998). Conditions: BioMAP 3C HUVEC, uPAR biomarker ELISA; actives raise or lower the signal. The gist of the method:
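HUVEC primary cells; 24 h post-dose; uPAR by ELISA; gain or loss of signal fitted bidirectionally vs DMSO baseline.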
For orientation: ELISA stands for enzyme-linked immunosorbent assay.

Assay [13] in a line: BSK_3C_VCAM1: BioMAP Diversity Plus: 3C Assay for Vascular cell adhesion molecule 1 (VCAM1) Biomarker Activity (AID 2282999). To be noted: BioMAP 3C HUVEC, VCAM1 ELISA, cytokine-stimulated; actives raise or lower the signal. The gist of the method: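 Endothelial cells from human umbilical vein are treated with test chemical. At 24 h, VCAM-1 is measured by ELISA, and responses in either direction are fitted relative to DMSO.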

The nature of assay [14]: BSK_4H_Eotaxin3: BioMAP Diversity Plus: 4H Assay for Eotaxin 3 Biomarker Activity (AID 2283000).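 For outcome: CCL26 protein level quantified by ELISA in parallel with SRB cytotoxicity check.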 To be noted: primary human endothelial cells (HUVEC); actives raise or lower the signal. The method in brief:
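Chemicals were added to human umbilical vein endothelium cultures, and Eotaxin-3 was quantified by ELISA at 24 h. Values were derived by bidirectional fitting with DMSO serving as negative control and activity baseline.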

Read-out in assay [15]: Intercellular Adhesion Molecule 1 (ICAM1), ICAM1 (gene 3383)
Nature of the assay: BSK_3C_ICAM1: BioMAP Diversity Plus: 3C Assay for Intercellular Adhesion Molecule 1 (ICAM1) Biomarker Activity (AID 2283003). Conditions: primary human endothelial cells (HUVEC); actives raise or lower the signal. The method in brief:
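HUVEC primary cells stimulated under 3C conditions; ICAM1 measured by ELISA 24 h after compound dosing. Curves fitted bidirectionally against the DMSO baseline. Overt cytotoxicity checked by SRB staining of parallel cultures.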

Assay [16] is described as follows: BSK_3C_TissueFactor: BioMAP Diversity Plus: 3C Assay for Tissue Factor Biomarker Activity (AID 2282997). To be noted: BioMAP 3C HUVEC, tissue factor biomarker readout; actives raise or lower the signal. The method in brief:
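ELISA read-out of Tissue Factor levels on human umbilical vein endothelium collected 24 h after chemical dosing. Gain or loss of signal was fitted relative to DMSO.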

The target of assay [17] is human RAR-related Orphan Receptor beta (RORb), RORB (gene 6096) (UniProt Q92753). Put plainly: ATG_RORb_TRANS: Attagene TRANS-FACTORIAL HepG2 Assay for human RAR-related Orphan Receptor beta (RORb) (AID 2283010; active = hit-call score of the fitted dose curve at least 0.9, where 1 is the maximum). The gist of the method: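 HepG2 cells transiently transfected with GAL4-UAS reporter units expressing chimeric NR-Gal4 protein; reporter mRNA measured 24 h after dosing by RT-PCR, 6-FAM labelling and capillary electrophoresis. Gain-of-signal fitted relative to DMSO baseline.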
Sequence of human RAR-related Orphan Receptor beta (RORb), RORB (gene 6096) (Q92753 whole entry, looked up, the tested form may be a part): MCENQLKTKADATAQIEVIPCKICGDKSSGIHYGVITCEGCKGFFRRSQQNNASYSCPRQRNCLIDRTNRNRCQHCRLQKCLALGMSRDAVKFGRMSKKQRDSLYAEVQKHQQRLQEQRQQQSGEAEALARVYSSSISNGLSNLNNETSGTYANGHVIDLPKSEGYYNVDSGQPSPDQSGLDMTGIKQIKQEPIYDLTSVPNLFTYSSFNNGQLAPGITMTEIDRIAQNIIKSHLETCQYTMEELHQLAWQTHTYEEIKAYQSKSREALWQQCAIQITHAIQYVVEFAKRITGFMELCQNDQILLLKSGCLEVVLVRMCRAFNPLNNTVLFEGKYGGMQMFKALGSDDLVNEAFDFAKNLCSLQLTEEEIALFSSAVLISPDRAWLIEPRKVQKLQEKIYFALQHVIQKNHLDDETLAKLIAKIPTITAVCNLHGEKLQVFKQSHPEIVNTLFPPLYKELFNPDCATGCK

Assay [18] deals with Retinoic acid receptor alpha (Homo sapiens) (UniProt P10276). Nature of the assay: ATG_RARa_TRANS: Attagene TRANS-FACTORIAL HepG2 Assay for human Retinoic Acid Receptor alpha (RARa) (AID 2283005; active = hit-call score of the fitted dose curve at least 0.9, where 1 is the maximum). The method in brief: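 Reporter transcripts, measured by RT-PCR with fluorescent labeling and capillary electrophoresis after 24 h dosing, reflect activity of an exogenous human RARa–GAL4 fusion in transiently transfected HepG2. Fitted for increase relative to DMSO.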
Sequence of Retinoic acid receptor alpha (Homo sapiens) (P10276 whole entry, looked up, the tested form may be a part): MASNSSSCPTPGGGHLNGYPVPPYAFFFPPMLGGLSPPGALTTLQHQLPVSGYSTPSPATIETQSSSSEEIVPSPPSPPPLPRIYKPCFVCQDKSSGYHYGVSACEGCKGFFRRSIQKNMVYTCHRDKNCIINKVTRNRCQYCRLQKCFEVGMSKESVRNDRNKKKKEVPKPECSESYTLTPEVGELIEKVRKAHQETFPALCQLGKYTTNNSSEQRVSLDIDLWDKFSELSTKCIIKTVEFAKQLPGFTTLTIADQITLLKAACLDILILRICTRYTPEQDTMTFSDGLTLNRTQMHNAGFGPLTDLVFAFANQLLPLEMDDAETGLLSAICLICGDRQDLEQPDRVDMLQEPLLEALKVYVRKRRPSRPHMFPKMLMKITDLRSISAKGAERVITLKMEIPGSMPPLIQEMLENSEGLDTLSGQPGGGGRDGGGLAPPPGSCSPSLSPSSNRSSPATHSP

Assay [19] concerns the target human Retinoic Acid Receptor gamma (RARg), RARG (gene 5916) (UniProt P13631). Put plainly: ATG_RARg_TRANS: Attagene TRANS-FACTORIAL HepG2 Assay for human Retinoic Acid Receptor gamma (RARg) (AID 2283009; active = hit-call score of the fitted dose curve at least 0.9, where 1 is the maximum). The gist of the method: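 HepG2 transiently transfected with GAL4-UAS reporter units and chimeric NR-Gal4 constructs; 24 h compound exposure. Reporter mRNA quantified by RT-PCR, FAM labeling, HpaI digestion and capillary electrophoresis; gain-of-signal versus DMSO.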

Broadly, the AC50 is the concentration giving half of the maximal activity seen.

SMILES strings stand for the structures. Inconclusive results are not listed. Calls of active or inactive are those of the source. Rule for the calls, unless noted: active = hit-call score of the fitted dose curve at least 0.9, where 1 is the maximum; inactive = score below 0.9.

Sequence of human Peroxisome Proliferator-activated Receptor alpha (PPARa), PPARA (gene 5465) (Q07869 whole entry, looked up, the tested form may be a part): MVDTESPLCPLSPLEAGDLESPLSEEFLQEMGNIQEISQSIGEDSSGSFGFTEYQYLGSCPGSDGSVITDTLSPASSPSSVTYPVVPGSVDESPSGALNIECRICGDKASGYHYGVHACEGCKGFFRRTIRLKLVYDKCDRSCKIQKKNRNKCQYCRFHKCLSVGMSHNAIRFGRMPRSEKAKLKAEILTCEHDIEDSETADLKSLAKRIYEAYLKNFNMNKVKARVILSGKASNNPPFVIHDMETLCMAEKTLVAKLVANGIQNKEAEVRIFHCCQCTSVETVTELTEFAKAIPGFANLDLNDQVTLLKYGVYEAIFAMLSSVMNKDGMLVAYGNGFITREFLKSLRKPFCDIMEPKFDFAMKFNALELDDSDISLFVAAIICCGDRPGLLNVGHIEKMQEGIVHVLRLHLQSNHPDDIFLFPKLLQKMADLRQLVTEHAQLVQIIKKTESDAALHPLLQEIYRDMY
Sequence of Myc proto-oncogene protein (Homo sapiens) (P01106 whole entry, looked up, the tested form may be a part): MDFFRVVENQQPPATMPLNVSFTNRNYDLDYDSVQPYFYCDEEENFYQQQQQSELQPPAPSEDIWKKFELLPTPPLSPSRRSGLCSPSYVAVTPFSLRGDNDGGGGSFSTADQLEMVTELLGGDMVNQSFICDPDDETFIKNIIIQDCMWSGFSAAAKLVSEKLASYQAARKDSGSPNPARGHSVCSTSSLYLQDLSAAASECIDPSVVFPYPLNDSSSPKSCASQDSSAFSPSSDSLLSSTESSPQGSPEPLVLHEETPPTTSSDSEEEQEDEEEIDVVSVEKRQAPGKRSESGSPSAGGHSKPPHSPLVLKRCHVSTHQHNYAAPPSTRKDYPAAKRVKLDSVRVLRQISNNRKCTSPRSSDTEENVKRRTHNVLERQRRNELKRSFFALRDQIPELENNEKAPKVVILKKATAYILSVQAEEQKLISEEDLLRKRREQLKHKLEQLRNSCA
Sequence of human Peroxisome Proliferator-activated Receptor delta (PPARd), PPARD (gene 5467) (Q03181 whole entry, looked up, the tested form may be a part): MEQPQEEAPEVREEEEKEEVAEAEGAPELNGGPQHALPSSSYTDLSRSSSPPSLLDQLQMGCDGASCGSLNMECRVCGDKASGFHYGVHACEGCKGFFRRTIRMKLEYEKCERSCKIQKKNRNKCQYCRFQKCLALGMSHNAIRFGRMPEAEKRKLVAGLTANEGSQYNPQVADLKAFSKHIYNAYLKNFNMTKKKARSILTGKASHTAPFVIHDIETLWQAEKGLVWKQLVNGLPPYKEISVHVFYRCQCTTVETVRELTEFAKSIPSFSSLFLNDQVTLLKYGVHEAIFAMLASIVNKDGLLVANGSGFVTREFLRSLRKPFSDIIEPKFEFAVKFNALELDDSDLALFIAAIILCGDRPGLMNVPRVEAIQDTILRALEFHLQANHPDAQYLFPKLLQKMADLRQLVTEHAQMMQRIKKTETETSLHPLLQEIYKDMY
Sequence of Peroxisome proliferator-activated receptor gamma (Homo sapiens) (P37231 whole entry, looked up, the tested form may be a part): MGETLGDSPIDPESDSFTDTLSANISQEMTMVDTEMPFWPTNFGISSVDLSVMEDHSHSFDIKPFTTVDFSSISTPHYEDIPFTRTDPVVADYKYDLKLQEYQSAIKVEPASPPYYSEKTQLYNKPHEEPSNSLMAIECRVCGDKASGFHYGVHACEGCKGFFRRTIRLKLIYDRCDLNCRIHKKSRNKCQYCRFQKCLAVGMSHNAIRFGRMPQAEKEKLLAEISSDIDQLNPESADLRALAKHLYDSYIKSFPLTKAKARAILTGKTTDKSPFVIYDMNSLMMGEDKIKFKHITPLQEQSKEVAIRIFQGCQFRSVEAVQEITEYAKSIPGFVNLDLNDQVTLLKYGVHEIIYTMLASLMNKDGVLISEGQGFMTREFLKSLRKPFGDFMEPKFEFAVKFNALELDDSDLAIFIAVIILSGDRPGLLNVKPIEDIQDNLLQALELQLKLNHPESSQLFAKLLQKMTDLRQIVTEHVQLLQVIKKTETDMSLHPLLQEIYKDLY
Sequence of human RAR-related Orphan Receptor gamma (RORg), RORC (gene 6097) (P51449 whole entry, looked up, the tested form may be a part): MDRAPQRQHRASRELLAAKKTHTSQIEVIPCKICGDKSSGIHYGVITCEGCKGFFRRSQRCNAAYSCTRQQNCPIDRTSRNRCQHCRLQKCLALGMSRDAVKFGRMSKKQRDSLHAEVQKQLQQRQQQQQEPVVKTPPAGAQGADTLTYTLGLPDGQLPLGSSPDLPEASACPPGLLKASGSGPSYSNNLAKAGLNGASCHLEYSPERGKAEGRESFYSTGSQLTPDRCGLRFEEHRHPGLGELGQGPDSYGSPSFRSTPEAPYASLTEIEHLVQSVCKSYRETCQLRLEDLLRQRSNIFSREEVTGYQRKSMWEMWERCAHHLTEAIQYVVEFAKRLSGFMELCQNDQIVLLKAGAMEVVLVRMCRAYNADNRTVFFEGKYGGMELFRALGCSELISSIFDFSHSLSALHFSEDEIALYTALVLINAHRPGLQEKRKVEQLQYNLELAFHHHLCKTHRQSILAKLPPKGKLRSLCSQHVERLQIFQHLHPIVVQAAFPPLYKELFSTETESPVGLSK
Sequence of human Retinoic Acid Receptor gamma (RARg), RARG (gene 5916) (P13631 whole entry, looked up, the tested form may be a part): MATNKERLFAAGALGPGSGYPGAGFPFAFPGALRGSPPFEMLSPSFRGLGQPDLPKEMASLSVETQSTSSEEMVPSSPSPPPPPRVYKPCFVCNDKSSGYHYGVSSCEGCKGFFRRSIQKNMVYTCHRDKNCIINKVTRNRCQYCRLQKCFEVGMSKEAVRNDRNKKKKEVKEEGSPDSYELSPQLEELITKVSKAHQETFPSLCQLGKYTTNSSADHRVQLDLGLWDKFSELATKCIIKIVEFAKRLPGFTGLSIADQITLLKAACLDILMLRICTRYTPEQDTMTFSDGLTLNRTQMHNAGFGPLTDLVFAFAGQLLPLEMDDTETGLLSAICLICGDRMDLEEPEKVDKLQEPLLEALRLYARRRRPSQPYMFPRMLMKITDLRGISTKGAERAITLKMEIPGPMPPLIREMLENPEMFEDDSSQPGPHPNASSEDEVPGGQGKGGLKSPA

For the molecule `CCCCCCCCCCCCSC`, the call in assay [1], in [2], in [3], in assay [4], in [5] and in [6] was inactive. The outcome in [7], in assay [8] and in [9] was inactive.

Take `COc1ccc(Cl)cc1C`: the outcome in assay [1], in [2], in assay [3], in assay [4], in [5] and in assay [9] was inactive.

Consider `Cc1ccc2n[nH]nc2c1`, for which the molecule was classed as inactive in assay [1], in assay [10], in assay [3], in [4], in assay [11] and in assay [12]. The outcome in assay [13], in assay [14], in [5], in [6], in assay [15] and in assay [7] was inactive. In addition, the result in assay [9] was inactive.

As for `O=C(Cl)c1cccc(C(=O)Cl)c1`, the call in assay [1], in [2], in assay [4] and in assay [5] was inactive.

As for `S=C(S)NCCNC(=S)S`, the outcome in assay [1], in [2], in assay [3], in assay [4], in assay [5] and in [7] was inactive. The result in assay [9] was inactive.

As to `CC(C)(COC(=O)c1ccccc1)COC(=O)c1ccccc1`, the result in assay [1], in assay [2], in [4], in assay [13], in assay [5] and in assay [6] was inactive. The result in assay [15] and in assay [7] was inactive. Further, the results for the AC50 in assay [16], in assay [12] and in assay [14] were 11.4 µM (active), 34 µM (active) and 29.5 µM (active), respectively.

Take `CC(C)(CO)[N+](=O)[O-]`: the call in [1], in assay [2], in assay [3], in assay [8] and in [17] was inactive.

`CC(=O)/C=C/C1=C(C)CCCC1(C)C`: the molecule was called inactive in assay [1], in assay [2], in assay [4], in assay [12], in assay [13] and in [14]. In addition, the result in assay [15] was inactive. For the same molecule, the AC50 in assay [3] is 27.7 µM (active); in [8], 2.3 µM (active).

As to `CN1Cc2c(N)cccc2C(c2ccccc2)C1` (configuration not stated), the outcome in assay [1], in assay [2], in [3], in [4], in [18] and in assay [7] was inactive. Moreover, the molecule was classed as inactive in assay [8] and in assay [19].
